{"source": "PubChem BioAssay (Tox21)", "note": "Inconclusive results are not listed. Entries that show only a call come without a potency. Values without a mark were called inactive. Activity calls are given as the source filed them. Calls come from the whole dose curve; as a rule, active = well fitted activation curve with a large enough effect in the repeat runs; inconclusive = weak or mixed curves; inactive = no such curve, though single readings can be large or run the other way. Potency is the fitted concentration of half-maximal effect."}
{"biological_target": "Aryl hydrocarbon receptor (Homo sapiens) (UniProt P35869)", "sequence (P35869 whole entry, looked up)": "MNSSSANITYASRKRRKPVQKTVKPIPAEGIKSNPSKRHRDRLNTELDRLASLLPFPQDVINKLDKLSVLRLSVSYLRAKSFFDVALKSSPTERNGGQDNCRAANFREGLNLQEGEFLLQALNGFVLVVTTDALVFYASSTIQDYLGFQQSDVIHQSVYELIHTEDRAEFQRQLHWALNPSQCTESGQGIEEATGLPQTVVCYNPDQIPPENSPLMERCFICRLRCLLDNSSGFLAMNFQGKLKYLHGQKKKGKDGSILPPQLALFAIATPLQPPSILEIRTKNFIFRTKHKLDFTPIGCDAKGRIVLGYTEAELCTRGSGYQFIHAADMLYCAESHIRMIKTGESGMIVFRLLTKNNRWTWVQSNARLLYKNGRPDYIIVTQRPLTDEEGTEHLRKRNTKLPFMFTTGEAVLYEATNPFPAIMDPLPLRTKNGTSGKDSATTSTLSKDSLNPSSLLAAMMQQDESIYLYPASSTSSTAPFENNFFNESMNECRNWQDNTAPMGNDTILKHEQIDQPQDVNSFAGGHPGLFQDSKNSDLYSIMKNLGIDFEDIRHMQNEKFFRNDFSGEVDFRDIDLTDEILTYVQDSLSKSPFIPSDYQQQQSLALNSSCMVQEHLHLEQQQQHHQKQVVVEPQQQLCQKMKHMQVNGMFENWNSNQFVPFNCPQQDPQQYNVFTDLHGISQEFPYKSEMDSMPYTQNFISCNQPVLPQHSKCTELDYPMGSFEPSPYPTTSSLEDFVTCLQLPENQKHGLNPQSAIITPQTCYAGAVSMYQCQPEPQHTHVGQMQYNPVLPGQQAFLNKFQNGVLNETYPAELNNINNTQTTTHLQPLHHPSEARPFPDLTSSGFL", "test": "qHTS assay to identify small molecule that activate the aryl hydrocarbon receptor (AhR) signaling pathway (AID 743085); note: nearly all actives have a fitted effect of over 15% in size;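 for activation: HG2L7.5c1 human HepG2 liver cells with stably integrated DRE-driven firefly reporter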", "conditions": "HepG2 AhR-luc (HG2L7.5c1), luciferase, 24 h; series mostly up to 70.3 µM", "source_text": "U.S. Tox21 Program National Center for Advancing Translational Sciences [NCATS] NIH Chemical Genomics Center [NCGC] U.S. Environmental Protection Agency [EPA] National Institutes of Environmental Health Sciences [NIEHS] National Toxicology Program [NTP] U.S. Food and Drug Administration [FDA] Tox21 Assay overview: The Aryl hydrocarbon Receptor (AhR), a member of the family of basic helix-loop-helix transcription factors, is crucial to adaptive responses to environmental changes. AhR mediates cellular responses to environmental pollutants such as aromatic hydrocarbons through induction of phase I and II enzymes but also interacts with other nuclear receptor signaling pathways. A cell based HepG2-AhR-luc assay (HG2L7.5c1 cell line, developed by Dr. Michael S. Denison, University of California at Davis, was used to assess the activation of AhR. HepG2 (human hepatocellular carcinoma) cells were stably transfected with an Ah receptor-responsive firefly luciferase reporter gene plasmid containing 20 dioxin responsive elements and luciferase reporter gene. Increased luciferase activity can be used to identify the compounds that induce AhR activation.\nTox21 Assay Protocol Summary: 4000 cells in 5 uL/well were dispensed into white wall/solid bottom 1536-well plates using a Multidrop Combi (Thermo Fisher Scientific Inc., Waltham, MA) dispenser. After the assay plates were incubated at 37C for 5 h, 23 nL of compound or DMSO vehicle was transferred to the assay plates by a pintool station (Kalypsys, San Diego, CA). The plates were incubated at 37C for 24 hr. After 1 ul/well of CellTiter-Fluor reagent (Promega, Madison, WI) was added into the assay plates using a Flying Reagent Dispenser (FRD) (Aurora Discovery, CA), the assay plates were incubated at 37C for 30 min. The fluorescence intensity in the plates was measured using a ViewLux plate reader (PerkinElmer, Shelton, CT), followed by the addition of 4 uL of ONE-Glo Luciferase Assay reagent (Promega) using an FRD (Aurora Discovery). After the assay plates were incubated at room temperature for 30 min, luminescence intensity was measured using a ViewLux plate reader (Perkin Elmer)."}
{"smiles": "O=C1C=CCCC1", "Potency": "inactive"}
{"smiles": "CCCCCCCCCC(C)C=O", "note": "(stereo not given)", "Potency": "inactive"}
{"smiles": "C=CCCC", "Potency": "inactive"}
{"smiles": "O=C(O)c1ccc2cc(O)ccc2c1", "Potency": "inactive"}
{"smiles": "CCCCC(CC)COCCC#N", "note": "(stereo not given)", "Potency": "inactive"}
{"smiles": "O=[N+]([O-])c1ccc(Cl)cc1Cl", "Potency": "inactive"}
{"smiles": "N#Cc1ccc(CC(=O)c2cccc(C(F)(F)F)c2)cc1", "Potency": "inactive"}
{"smiles": "CCCCCCCCCCCCCCCCCCCl", "activation": "-0.694% [at 8.47 µM]"}
{"smiles": "Oc1ccc(Oc2ccccc2)cc1", "Potency": "inactive"}
{"smiles": "OCCOc1cccc(OCCO)c1", "Potency": "inactive"}
{"smiles": "Nc1ccccc1Nc1ccccc1", "Potency": "54.6 µM (active)"}
{"smiles": "CCCCOc1ccc(N)cc1", "Potency": "inactive"}
{"smiles": "CCCCCCCCCCCCSC#N", "Potency": "inactive"}
{"smiles": "CC(C)C/C=C(\\C=O)c1ccccc1", "Potency": "inactive"}
{"smiles": "O=C(c1ccc(Cl)cc1)c1ccc(Cl)cc1", "Potency": "inactive"}
{"smiles": "O=Cc1ccc(Cl)c([N+](=O)[O-])c1", "Potency": "inactive"}
{"smiles": "CC(Cc1ccccc1)(NC(=O)CN)c1ccccc1", "note": "(stereo not given)", "Potency": "inactive"}
{"smiles": "C[C@H]1C[C@H]2[C@@H]3CCC4=CC(=O)C=C[C@]4(C)[C@@]3(F)[C@@H](O)C[C@]2(C)[C@@]1(O)C(=O)COP(=O)(O)O", "Potency": "inactive"}
{"smiles": "O=C(Nc1ccccc1)c1cc([N+](=O)[O-])ccc1Cl", "Potency": "54.5 µM (active)"}
{"smiles": "NC(=O)c1cc[n+](CC2=C(C(=O)[O-])N3C(=O)[C@@H](NC(=O)Cc4cccs4)[C@H]3SC2)cc1", "Potency": "inactive"}
{"smiles": "COC(=O)c1cc(Cl)ccc1[N+](=O)[O-]", "Potency": "inactive"}
{"smiles": "O=C1c2ccccc2C(=O)C1c1ccc2ccccc2n1", "Potency": "10.8 µM (active)"}
{"smiles": "CCOC(OCC)OCC", "Potency": "inactive"}
{"smiles": "C=Cc1ccc(C=C)cc1", "Potency": "inactive"}
{"smiles": "Cc1ccc(NC=O)c(C)c1", "Potency": "inactive"}
{"smiles": "CC(=O)OCC(=O)[C@@]1(O)CC[C@H]2[C@@H]3CCC4=CC(=O)C=C[C@]4(C)[C@@]3(F)[C@@H](O)C[C@@]21C", "Potency": "inactive"}
{"smiles": "CO[C@@H]1COCC[C@@H]1N[C@@H]1CC[C@@](C(=O)N2CCc3ncc(C(F)(F)F)cc3C2)(C(C)C)C1", "Potency": "inactive"}
{"smiles": "Cc1c(Cl)cccc1[N+](=O)[O-]", "Potency": "inactive"}
{"smiles": "Cc1c(N=C=O)cccc1N=C=O", "Potency": "inactive"}
{"smiles": "O=C(O)c1cccc(C(=O)O)c1C(=O)O", "Potency": "inactive"}
{"smiles": "Clc1cc(Cl)c2c(c1)N=C1CCCCCN1C2", "Potency": "inactive"}
{"smiles": "CCCCCCC/C=C/C=O", "Potency": "inactive"}
{"smiles": "COC(=O)/C=C/C(C)=C\\C=C\\C(C)=C\\C=C\\C=C(C)\\C=C\\C=C(C)\\C=C\\C(=O)O", "Potency": "inactive"}
{"smiles": "CC(C)CCCCCOC(=O)CS", "Potency": "inactive"}
{"smiles": "O=C(O)c1cccnc1Nc1cccc(C(F)(F)F)c1", "Potency": "inactive"}
{"smiles": "C=CC(C)(O)CC/C=C(/C)CCC=C(C)C", "note": "(stereo not given)", "Potency": "inactive"}
{"smiles": "Cc1cc(C)n(CO)n1", "Potency": "inactive"}
{"smiles": "Cc1ccc2c(Cl)cc(Cl)c(O)c2n1", "Potency": "inactive"}
{"smiles": "CCCCCCCCC(=O)OCC(C)OC(=O)CCCCCCCC", "note": "(stereo not given)", "Potency": "inactive"}
{"smiles": "COc1ccc(C(=O)c2ccc(C)cc2)c(O)c1", "Potency": "9.44 µM (active)"}
